Laboratory results published in PubChem BioAssay AID1159580 (chemical genetic matrix, 2015).
Where “and” joins values, the source holds several entries; their conditions need not be identical. Equal values may be shown once. Screen size: about 5,500 compounds; about 2,000 (36%) were called active. Another 18% or so got no clear call; they are omitted. Rule as the data show it: active = normalized growth mostly below about 0.91 (no sharp cut-off); inconclusive = no clear call, values can overlap the other calls; inactive = mostly above about 0.92. This is one part of the list.

Test: chemical genetic growth profiling, strain panel (AID 1159580);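 also: tested at 20 µM; growth read once vehicle control cultures reached saturation at 30 °C; 1 = growth at the plate median or of vehicle wells; lower values mean less growth of the strain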
Settings: S. cerevisiae deletion strains, growth OD

Measured: normalized growth

CN(C)C(=O)C(CCN1CCC(O)(c2ccc(Cl)cc2)CC1)(c1ccccc1)c1ccccc1
active: locus YER155C, strain BEM2 (second series), active compounds read low 0.843
inactive: locus YAL013W, strain DEP1, active compounds read low 1.01 | locus YAL021C, strain ccr4, active compounds read low 0.984 | locus YAL026C, strain drs2, active compounds read low 0.999 | locus YAL030W, strain snc1, active compounds read low 1 | locus YAL040C, strain CLN3, active compounds read low 0.979 | locus YBL061C, strain skt5, active compounds read low 0.99 | locus YBR009C, strain hhf1, active compounds read low 0.993 | locus YBR021W, strain FUR4, active compounds read low 0.977 | locus YBR023C, strain chs3, active compounds read low 1.01 | locus YBR171W, strain sec66, active compounds read low 0.988 | locus YBR229C, strain ROT2, active compounds read low 0.997 | locus YBR231C, strain swc5, active compounds read low 0.965 | locus YBR279W, strain paf1, active compounds read low 0.995 | locus YCL011C, strain gbp2, active compounds read low 0.989 | locus YCL016C, strain dcc1, active compounds read low 0.994 | locus YCL029C, strain bik1, active compounds read low 1.03 | locus YCL061C, strain MRC1 (second series), active compounds read low 0.996 | locus YCL061C, strain MRC1, active compounds read low 0.988 | locus YCL069W, strain vba3, active compounds read low 0.991 | locus YCR088W, strain abp1, active compounds read low 1 | locus YDL005C, strain med2, active compounds read low 0.988 | locus YDL035C, strain GPR1, active compounds read low 0.965 | locus YDL040C, strain nat1, active compounds read low 0.994 | locus YDL074C, strain BRE1, active compounds read low 0.979 | locus YDL101C, strain DUN1, active compounds read low 1 | locus YDL134C, strain PPH21, active compounds read low 1.01 | locus YDL185W, strain tfp1, active compounds read low 1.02 | locus YDL192W, strain arf1, active compounds read low 1.02 | locus YDR001C, strain nth1, active compounds read low 1 | locus YDR069C, strain doa4, active compounds read low 1 | locus YDR101C, strain arx1, active compounds read low 1.01 | locus YDR137W, strain rgp1, active compounds read low 1.11 | locus YDR150W, strain NUM1, active compounds read low 1.01 and 0.999 | locus YDR159W, strain sac3, active compounds read low 0.999 | locus YDR162C, strain NBP2, active compounds read low 1 | locus YDR195W, strain ref2 0.949 | locus YDR297W, strain sur2, active compounds read low 1 | locus YDR318W, strain mcm21, active compounds read low 1.01 | locus YDR334W, strain swr1, active compounds read low 1.01 | locus YDR335W, strain msn5, active compounds read low 1 | locus YDR363W, strain ESC2, active compounds read low 0.967 | locus YDR388W, active compounds read low 1.02 | locus YDR392W, strain spt3, active compounds read low 0.797 | locus YDR502C, strain sam2, active compounds read low 1.01 | locus YEL003W, strain gim4, active compounds read low 0.993 | locus YEL037C, strain rad23, active compounds read low 1 | locus YEL061C, strain CIN8 (second series), active compounds read low 1.01 | locus YEL061C, strain CIN8, active compounds read low 1 | locus YER002W, strain NOP16, active compounds read low 1.01 | locus YER015W, strain faa2, active compounds read low 0.967 | locus YER016W, strain bim1, active compounds read low 0.996 | locus YER110C, active compounds read low 1.02 | locus YER111C, strain swi4, active compounds read low 0.98 | locus YER155C, strain BEM2, active compounds read low 1.01 | locus YER167W, strain BCK2, active compounds read low 0.981 | locus YFR010W, strain ubp6, active compounds read low 0.988 | locus YGL078C, strain dbp3, active compounds read low 1.01 | locus YGL086W, strain mad1, active compounds read low 0.989 | locus YGL167C, strain pmr1, active compounds read low 0.99 | locus YGL173C, strain kem1, active compounds read low 0.981 | locus YGL227W, strain vid30, active compounds read low 1 | locus YGL240W, strain doc1, active compounds read low 0.956 | locus YGL248W, strain PDE1, active compounds read low 1 | locus YGL253W, strain hxk2, active compounds read low 1.02 | locus YGR078C, strain PAC10, active compounds read low 1 and 0.987 | locus YGR135W, strain pre9, active compounds read low 1.01 | locus YGR229C, strain SMI1, active compounds read low 1.01 | locus YGR252W, strain gcn5, active compounds read low 0.871 | locus YHR013C, strain ard1, active compounds read low 0.955 | locus YHR027C, strain rpn1, active compounds read low 0.999 | locus YHR030C, strain SLT2, active compounds read low 1.01 and 0.969 | locus YHR079C, strain IRE1 (second series), active compounds read low 1.02 | locus YHR079C, strain IRE1, active compounds read low 0.987 | locus YHR094C, strain hxt1, active compounds read low 1.01 | locus YHR129C, strain ARP1, active compounds read low 1 | locus YHR142W, strain chs7, active compounds read low 1.01 | locus YHR200W, strain rpn10, active compounds read low 0.997 | locus YIL066C, strain RNR3, active compounds read low 1 | locus YIL073C, strain SPO22, active compounds read low 1.05 | locus YIL125W, strain kgd1, active compounds read low 1.01 | locus YIR030C, strain dcg1, active compounds read low 1.02 | locus YJL092W, strain hpr5, active compounds read low 0.994 | locus YJL095W, strain BCK1 (second series), active compounds read low 0.993 | locus YJL095W, strain BCK1, active compounds read low 1 and 0.99 | locus YJL115W, strain asf1, active compounds read low 0.978 | locus YJL129C, strain trk1, active compounds read low 0.941 | locus YJL134W, strain LCB3, active compounds read low 1.01 | locus YJL154C, strain vps35, active compounds read low 0.998 | locus YJL164C, strain tpk1, active compounds read low 0.994 | locus YJL166W, strain qcr8, active compounds read low 0.967 | locus YJL168C, strain set2, active compounds read low 1.01 | locus YJL187C, strain SWE1 (second series), active compounds read low 1.02 | locus YJR043C, strain POL32, active compounds read low 0.986 | locus YJR066W, strain TOR1, active compounds read low 0.928
